Test results reported in PMC4102417.

These molecules were tested on murine 3T3 fibroblasts (assay: primary screen, percent viability or growth; higher = less effect of the substance).
Description: Similarly, for measuring the cytotoxicity concentration (CC50) for 3T3 fibroblast cells, cultures were incubated with drugs for 72 hours and developed using Alamar Blue (Alamar Biosciences Inc, Sacramento, CA) as previously described.

| Compound | Mammalian (3T3) cell % growth at 10 uM [%] |
| --- | --- |
| Clc1ccccc1C(c1ccccc1)(c1ccccc1)n1ccnc1 | 100 |
| CN1CCc2c(c3ccccc3n2Cc2ccccc2)C1.O=S(=O)(O)c1cccc2c(S(=O)(=O)O)cccc12 | 100 |
| C=CC(C1=CC(=O)C(OC)=CC1=O)c1ccccc1 (stereo not shown) | 0.9 |
| Cc1cc2nc3c(=O)[nH]c(=O)nc-3n(C[C@H](O)[C@H](O)[C@H](O)CO)c2cc1C | 0.9 |
| COc1cc(NC(C)CCCN)c2ncccc2c1.O=P(O)(O)O.O=P(O)(O)O (stereo not shown) | 91.1 |
| CC12CCC3C(CCC4CC(O)CCC43C)C1CCC2=O (stereo not shown) | 100 |
| CNc1ccccc1C(=O)N1CCc2c([nH]c3ccccc23)C1=O | 75.7 |
| CC(=O)Oc1ccc(Cl)c2cccnc12 | 0.5 |
| C=C1C2CCC3(C)C(c4ccoc4)OC(=O)CC13OC1CC(OC(C)=O)C(C)(C)C(CC(=O)OC)C12C (stereo not shown) | 84.1 |
| COc1cccc(O)c1O | 1.2 |
| Clc1ccc(COC(Cn2ccnc2)c2ccc(Cl)cc2Cl)cc1 (stereo not shown) | 100 |
| CN1CCCC(n2nc(Cc3ccc(Cl)cc3)c3ccccc3c2=O)CC1.Cl (stereo not shown) | 95.1 |
| CC(C)COCC(CN(Cc1ccccc1)c1ccccc1)N1CCCC1.Cl (stereo not shown) | 89.6 |
| CCCCC(CC)CNC(=N)NC(=N)NCCCCCCNC(=N)NC(=N)NCC(CC)CCCC.Cl.Cl (stereo not shown) | 12.3 |
| COc1ccc(-c2cc(=O)c3ccccc3o2)cc1 | 100 |
| CC1(C)C=CC(=O)C2(C)C1CC(=O)C1(C)C2CCC2(C)C(c3ccoc3)OC(=O)C3OC321 (stereo not shown) | 100 |
